Data on 20 compounds can be found in PubChem BioAssay (NCI).

About 83,000 compounds went through this panel and 20% of them were active in at least one assay; those are over-represented in the sample as a whole.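 Single-dose data. Exposure time 48 hours. Values below 10 considered active.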 A number with no mark means an inactive call. Calls of active or inactive are those of the source.

Among the test systems are HT29 colon; SNB-19 CNS; U251 CNS; PC-3 prostate; UACC-62 melanoma; LOX IMVI melanoma; SK-MEL-28 melanoma; SK-MEL-5 melanoma; SK-MEL-2 melanoma.
What all share (test): NCI-60 one-dose screen, 48 h (100 = growth as untreated, 0 = no growth, -100 = all killed)
Common to all, as to conditions: 10 µM

`CCOC(=O)C(NC(=O)C(Cl)Cl)C(O)c1ccccc1` (stereo not drawn): the growth in the assay with HT29 colon was 107%; in the assay with SNB-19 CNS it was 101%; in the assay on U251 CNS, 101%; in the assay with PC-3 prostate, -0.104% (active); in the assay on UACC-62 melanoma, 94.2%; with LOX IMVI melanoma, 99.9%. Besides, the growth in the assay with SK-MEL-28 melanoma is 144%.
For `CCN1CCCC1CNC(=O)c1ncc(-c2ccc(C(F)(F)F)cc2)c(NC2CCCCCC2)n1` (stereo not drawn), the growth is 11.7% in the assay with HT29 colon; 85.2% in the assay on SNB-19 CNS; 52.7% in the assay on U251 CNS; 58.4% in the assay with PC-3 prostate; 45.2% in the assay with SK-MEL-5 melanoma; 78.3% in the assay with UACC-62 melanoma. The growth is 87.1% in the assay on LOX IMVI melanoma and 81.5% in the assay on SK-MEL-28 melanoma.
For `COc1cc(NC(=O)CCSc2nc3ccc(C)cc3c(=O)n2Cc2ccccc2)cc(OC)c1OC`, the growth in the assay on HT29 colon is 78.9%; in the assay with SNB-19 CNS, 73.3%; in the assay with U251 CNS, 44.3%; with PC-3 prostate, 83%; in the assay on SK-MEL-5 melanoma it was 90.6%; in the assay on UACC-62 melanoma, 85%. Further, the results for the growth in the assay with LOX IMVI melanoma, with SK-MEL-28 melanoma and in the assay on SK-MEL-2 melanoma were 71.6%, 74% and 52.6%, respectively.
In the case of `O=C(O)C(SC(C(=O)O)c1ccccc1)c1ccccc1` (stereo not drawn), the growth was 103% in the assay with HT29 colon; 104% in the assay on SNB-19 CNS; 98.8% in the assay on U251 CNS; 105% with PC-3 prostate; 95.5% in the assay on UACC-62 melanoma; 99.4% with LOX IMVI melanoma. Moreover, the values for the growth in the assay with SK-MEL-28 melanoma and with SK-MEL-2 melanoma were 102% and 103%, respectively.
`CCn1cc(C(=O)O)c(=O)c2cnc(N3CCCC3)nc21`: the growth in the assay on HT29 colon was 111%; with SNB-19 CNS it was 105%; in the assay with U251 CNS, 103%; in the assay with SK-MEL-5 melanoma, 102%; with UACC-62 melanoma, 108%; in the assay on LOX IMVI melanoma it was 99.3%. The growth with SK-MEL-28 melanoma was 113%; in the assay with SK-MEL-2 melanoma, 97.7%.
In the case of `Clc1ccccc1N=Cc1ccc2c(c1)OCO2`, the growth with HT29 colon is 96.3%; in the assay with SNB-19 CNS it was 105%; with U251 CNS, 94.9%; in the assay on PC-3 prostate, 107%; with SK-MEL-5 melanoma it was 107%; with UACC-62 melanoma it was 103%. Also, the growth in the assay on LOX IMVI melanoma was 98.9%; with SK-MEL-28 melanoma it was 110%; in the assay with SK-MEL-2 melanoma, 108%.
In the case of `O=C1/C(=C\c2ccc(F)cc2)CN(C(=O)c2ccccc2F)C/C1=C\c1ccc(F)cc1`, the growth is -37% (active) in the assay with HT29 colon; 33.4% with SNB-19 CNS; -63% (active) in the assay with U251 CNS; -34.3% (active) with PC-3 prostate; -58.6% (active) in the assay with SK-MEL-5 melanoma; -77.6% (active) in the assay with UACC-62 melanoma. For the same compound, the growth in the assay with LOX IMVI melanoma is -80.8% (active); in the assay with SK-MEL-28 melanoma it was -72.5% (active); with SK-MEL-2 melanoma, 30.4%.
For the compound `CO/N=C(/C(=O)NC1C(=O)N2C(C(=O)O)=C(COC(N)=O)CSC12)c1ccco1` (stereo not drawn), the growth was 111% with HT29 colon; 95.5% with SNB-19 CNS; 107% with U251 CNS; 110% in the assay on SK-MEL-5 melanoma; 103% in the assay on UACC-62 melanoma; 102% in the assay with LOX IMVI melanoma. The figures for the growth with SK-MEL-28 melanoma and in the assay with SK-MEL-2 melanoma were 114% and 100%, respectively.
Turning to `C/C(N)=C(\C#N)C(=O)c1ccccc1`, the growth with HT29 colon is 105%; in the assay with U251 CNS it was 98.2%; in the assay with PC-3 prostate, 98.2%; in the assay on SK-MEL-5 melanoma, 99.5%; with UACC-62 melanoma it was 109%; with LOX IMVI melanoma, 99.8%. In addition, in the assay with SK-MEL-28 melanoma, the growth is 108%.
As to `CN(C)C=Nc1cc(Cl)ccc1Cl`, the growth is 100% in the assay on HT29 colon; 95.3% with SNB-19 CNS; 115% with U251 CNS; 99.8% in the assay on PC-3 prostate; 101% with SK-MEL-5 melanoma; 99.1% in the assay with UACC-62 melanoma. Also, the growth with LOX IMVI melanoma is 102%; with SK-MEL-28 melanoma it was 102%; with SK-MEL-2 melanoma it was 97%.
For the compound `C#Cc1ccc(-n2c(/C=C/c3ccc4ccccc4c3)nc3ncccc3c2=O)cc1`, the growth with HT29 colon is 0.964% (active); in the assay on U251 CNS, 43.2%; in the assay on PC-3 prostate, 13.7%; in the assay with SK-MEL-5 melanoma, -90.3% (active); in the assay on UACC-62 melanoma, 26.7%; with LOX IMVI melanoma, -39% (active). The growth is 58.8% in the assay with SK-MEL-28 melanoma and -33.2% (active) with SK-MEL-2 melanoma.
Consider `COc1cc(/C(=C2/O[C@@H]([C@H]3COC(C)(C)O3)[C@H]3OC(C)(C)O[C@@H]23)c2ccc3ccccc3c2)cc(OC)c1OC`, for which the growth is 41% in the assay with HT29 colon; 18% in the assay on U251 CNS; 27% in the assay with PC-3 prostate; 38.3% in the assay with SK-MEL-5 melanoma; 46.5% in the assay with UACC-62 melanoma; 46.4% with LOX IMVI melanoma. Moreover, the growth in the assay with SK-MEL-2 melanoma was -49.7% (active).
As to `CSC1=NCCCC1`, the growth with HT29 colon is 120%; in the assay with SNB-19 CNS it was 110%; in the assay with U251 CNS, 103%; with PC-3 prostate, 100%; in the assay with SK-MEL-5 melanoma, 106%; in the assay on UACC-62 melanoma it was 113%. Also, the growth in the assay on LOX IMVI melanoma was 98.4%; in the assay on SK-MEL-28 melanoma, 109%; with SK-MEL-2 melanoma, 105%.
`COc1ccc(NC2=NC(C)(CO)CS2)cc1` (stereo not drawn): the growth is 105% in the assay with HT29 colon; 103% in the assay with SNB-19 CNS; 101% in the assay with U251 CNS; 82.2% with PC-3 prostate; 96.3% with SK-MEL-5 melanoma; 96.1% with UACC-62 melanoma. Besides, the growth with LOX IMVI melanoma was 95.7%; with SK-MEL-28 melanoma, 106%; in the assay with SK-MEL-2 melanoma, 108%.
For the compound `COc1cc(-c2cc(C(=O)N3CCN(C(=O)c4ccccc4NCc4ccco4)CC3)nc3cc(-c4ccccc4)nn23)cc(OC)c1OC`, the growth is 1.33% (active) with HT29 colon; 45.4% with SNB-19 CNS; 24.7% in the assay on U251 CNS; 15.8% with PC-3 prostate; 3.81% (active) in the assay on SK-MEL-5 melanoma; 39.7% in the assay on UACC-62 melanoma. Further, the growth with LOX IMVI melanoma was 30%; in the assay on SK-MEL-28 melanoma, 59.3%; in the assay with SK-MEL-2 melanoma, 10.5%.
Consider `C(CCCC1=NCCO1)CCCC1=NCCO1`, for which the growth in the assay with HT29 colon is 118%; in the assay on SNB-19 CNS, 97.8%; with U251 CNS, 97.9%; in the assay on PC-3 prostate, 98%; in the assay on SK-MEL-5 melanoma, 99.7%; in the assay with UACC-62 melanoma it was 93%. Moreover, the growth is 94% in the assay on LOX IMVI melanoma, 95.4% with SK-MEL-28 melanoma and 98.3% with SK-MEL-2 melanoma.
With `N#Cc1ncc(Br)c(NC2CCCCCC2)n1`, the growth is 120% in the assay on HT29 colon; 91.5% with SNB-19 CNS; 92% with U251 CNS; 92.5% in the assay with PC-3 prostate; 103% in the assay with SK-MEL-5 melanoma; 95.5% in the assay with UACC-62 melanoma. Besides, the growth in the assay on LOX IMVI melanoma is 101%; with SK-MEL-28 melanoma, 104%; in the assay with SK-MEL-2 melanoma, 104%.
On to `COc1ccc2c(c1)N(CCO)C1=C(C(=O)OC1)C2c1ccccc1` (stereo not drawn), for which the growth in the assay on HT29 colon is 1.72% (active); with SNB-19 CNS, 41.1%; with U251 CNS, 20.9%; in the assay with PC-3 prostate, 27.1%; with SK-MEL-5 melanoma, 9.35% (active); with UACC-62 melanoma, 20.1%. For the same compound, the growth is 43.3% in the assay with LOX IMVI melanoma and 53.7% with SK-MEL-28 melanoma.
`Cc1ccc(N=Nc2c(N)nc(N)[nH]c2=O)cc1C`: the growth with HT29 colon is 93%; with SNB-19 CNS, 110%; in the assay on U251 CNS it was 103%; in the assay on PC-3 prostate, 95.7%; in the assay with SK-MEL-5 melanoma, 101%; in the assay with UACC-62 melanoma, 109%. For the same compound, the growth with LOX IMVI melanoma was 96%; in the assay with SK-MEL-28 melanoma, 115%; with SK-MEL-2 melanoma, 100%.
Turning to `COc1ccc(-c2cc(/C=C3\C(=O)Nc4ccc(OC)cc43)[nH]n2)cc1`, the growth was 3.87% (active) in the assay with HT29 colon; 62.1% in the assay on SNB-19 CNS; 37.8% in the assay with U251 CNS; 15.8% in the assay on PC-3 prostate; 31% in the assay on SK-MEL-5 melanoma; 39.4% in the assay on UACC-62 melanoma. Moreover, the figures for the growth in the assay on LOX IMVI melanoma, with SK-MEL-28 melanoma and in the assay with SK-MEL-2 melanoma were 40.3%, 57% and 23.4%, respectively.
